High-throughput results (PubChem BioAssay)
TR SRC2 fluor cs: alters Texas Red total fluorescence, flagging assay interference; TRb/SRC2 Texas Red total fluorescence interference; Potency, µM (top dose mostly 106 µM); hit rate 0.29% among 280,000; AID 1479; active = well fitted curve in either direction with a large enough effect; inconclusive = small, poorly fitted or top-dose-only effect
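Human TRb ligand-binding domain at 0.6 uM with 20 nM Texas Red SRC2 peptide in Tris buffer containing 1 uM T3 and 5% DMSO, incubated with compound 5 h at ambient temperature. Total fluorescence (555/632 nm) calculated as parallel + 2 × perpendicular.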
a7 integrin act: activators of alpha7 integrin expression for muscular dystrophy | AID 624291 | alpha7betagal myoblasts, beta-gal FDG fluorescence, 48 h | Potency, µM (top dose mostly 38.3 µM), usual class: activators | hit rate 0.064% among 350,000; also: nearly all actives have a fitted effect of over 60% in size
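alpha7betagal+/- myoblasts (passage 13, 250/well) treated 48 h at 37C with compounds at 1:260 dilution of DMSO stock. Lysed, then beta-galactosidase activity read as FDG fluorescence (ex 480/em 540) after 30 min, with pre-read for autofluorescence.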
TRb-SRC2 inh: inhibitors of human thyroid hormone receptor beta-SRC2 interaction; P10828; hit rate 0.065% among 280,000; Potency, µM (titrated, usually from 106 µM), most hits filed as inhibitors; TRbeta-SRC2 peptide binding, fluorescence polarization; receptor liganded with 1 µM T3; also: nearly all actives have a fitted effect of over 50% in size
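Fluorescence polarization of 20 nM Texas Red SRC2 peptide (20-aa NR interaction domain) bound to 0.6 uM human TRb ligand-binding domain, with 1 uM T3, after 5 hr at ambient temperature; inhibition seen as decreased polarization.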
ERG-DNA inh: ERG Ets/DNA interaction inhibition. P11308. fluorescence polarization, His-ERG Ets domain / labelled DNA. Potency, µM (doses to about 76.9 µM), hits mostly inhibitors. hit rate 0.028% among 370,000. AID 624246; active = well fitted inhibition curve with a large enough effect in the polarisation, with a control signal flat; inconclusive = small, poorly fitted or top-dose-only effect, or effect the other way, or a change in a side signal; inactive = no such curve, though single readings can be large or run the other way; the % refers to the polarisation;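 also: polarization taken with two DNA probes labelled with fluorescein and Texas red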
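His-tagged ERG Ets domain (1 uM in the protein solution; 300mM KCl, 50mM Tris-HCl, 1mM EDTA, 1mM DTT, pH 7.5) received compound, then a probe mix of 5 nM fluorescein-DNA and 100nM Texas-615-DNA. Fluorescence polarization was read for both dyes.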
RGS12 GoLoco inh: inhibitors of human Gai1-RGS12 GoLoco interaction (red fluorophore); hit rate 0.44% among 230,000; Gai1:RGS12 GoLoco peptide FP, rhodamine, 10 min; Potency, µM (doses to about 61.6 µM), actives largely listed as inhibitors; active = well fitted inhibition curve with a large enough effect, not every such curve was filed as active; inactive = no such curve, though single readings can be large or run the other way; also: nearly all actives have a fitted effect of over 30% in size
Target sequence (P63096 whole entry, looked up): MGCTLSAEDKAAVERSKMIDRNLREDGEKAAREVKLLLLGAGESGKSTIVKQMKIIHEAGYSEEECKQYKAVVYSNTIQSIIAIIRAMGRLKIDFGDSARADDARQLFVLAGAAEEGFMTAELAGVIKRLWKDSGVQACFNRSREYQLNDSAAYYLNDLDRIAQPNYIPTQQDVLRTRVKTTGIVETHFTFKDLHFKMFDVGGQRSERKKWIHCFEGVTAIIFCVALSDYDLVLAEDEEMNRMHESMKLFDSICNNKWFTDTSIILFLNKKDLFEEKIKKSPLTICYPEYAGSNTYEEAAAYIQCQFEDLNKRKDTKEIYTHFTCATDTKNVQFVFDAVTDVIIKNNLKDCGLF
CBFb RUNX1 block: blocks binding between human CBF-beta and RUNX1. AlphaScreen CBFb-His/RUNX1-biotin binding, biochemical. Potency, µM (titrated, usually from 59.8 µM), usual class: inhibitors. 230,000 tested, under 10 active. AID 1477
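AlphaScreen proximity signal reports loss of binding between His-tagged CBF-beta and biotin-labelled RUNX1, each at 30 nM. Proteins are pre-associated for 20 minutes, compounds added for 15 minutes, then beads for 90 minutes, all at ambient temperature.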
A number is an active result; – = inactive; ? = inconclusive; · = not tested or not shown; ! = repeats disagree; [ ] = another dose, or the depositor's remark. Most compounds without a hit are left out; they make up all but 0.45% or so of the library. Unless noted, calls follow the shape of the dose curve; as a rule, active = well fitted curve in the direction sought with a large enough effect; inconclusive = small, poorly fitted or top-dose-only effect, or another doubt; inactive = no such curve, though single readings can be large; an effect the other way counts as inactive or inconclusive.

SMILES	TR SRC2 fluor cs	a7 integrin act	TRb-SRC2 inh	ERG-DNA inh	RGS12 GoLoco inh	CBFb RUNX1 block
Cc1cc2cc(CNS(=O)(=O)c3ccc4ccccc4c3)ccc2n1C	44.7µM[fluorescent]	–	44.7µM	?	–	?
CCN(CC)S(=O)(=O)c1ccc(N=NC2=C(O)CC(C)(C)CC2=O)cc1	–	–	–	–	–	–
O=c1c2c([N+](=O)[O-])cc([N+](=O)[O-])cc2sn1-c1ccc(Br)cc1	–	–	–	–	5.01µM	–
COC(=O)C1=C(C(=O)OC)[C@@H]2Nc3ccccc3[C@@]23C[C@@H](C(=O)OC)N(S(=O)(=O)c2ccc(OC)cc2)C3=N1	–[11.2 µM]	·	–[11.2 µM]	·	–[14.2 µM]	–[13.1 µM]
C/C=C/C=C/CCCCCCCO	–	·	–	·	·	·
CCCCCn1ccc(=N)cc1	–	–	–	–	13µM	–
O=C(Nc1cccc(C(F)(F)F)c1)Nc1cc(Cl)ccc1C(=O)O	–	·	–	·	·	–
NC(N)=Nc1nc2ccc([N+](=O)[O-])cc2[nH]1	–	–	–	–	0.35µM!	–
COc1cc2ncnc(Nc3cccc(Cl)c3)c2cc1OC	–	·	–	·	2µM!	–
Cc1cc(C)c2c(=O)n(CC(=O)NCCCN3CCN(c4ccccc4F)CC3)sc2n1	–	–	–	–	20µM	–
C(=N\NC1=Nc2cccc3cccc1c23)/c1ccccc1	–	–	–	–	–	–
Cc1cccc(C)c1Nc1c(-c2ccc(O)cc2)nc2sccn12	–	·	–	–	·	·
Cc1c(Cl)cccc1Nc1ncccc1C(=O)O	–	·	–	–	·	·
CC(=O)O[C@@H]1[C@@H](O)CN[C@@H]1Cc1ccccc1	–	·	–	·	·	–
CC1=CN2C(=N)/C(=C/c3ccc([N+](=O)[O-])o3)C(=O)N=C2S1	44.7µM[fluorescent]	–	–	?	–	?
CCCCCCCCCC(C)=O	–	·	–	·	·	·
CCOC(=O)c1ccc(NC(=O)N2CCN(C(=O)c3ccco3)CC2)cc1	–	–	–	35µM	–	–
CCCCN(CCCC)CCCNC(=O)c1cc(-c2ccc(Cl)s2)nc2ccccc12	0.79µM[quencher]	·	–	–	·	·
COc1ccc(-c2csc3ncnc(N4CCN(c5ccccc5O)CC4)c23)cc1	·	–	·	–	·	·
CCCC[C@@H](C)/C=C(C)/C=C(\C)C(=O)NC1=C[C@@](O)(/C=C/C=C/C=C/C(=O)NC2=C(O)CCC2=O)[C@@H]2O[C@@H]2C1=O	–	·	–	·	·	–
O=C(O)c1ccccc1C1=Nc2ccc(O)cc2Oc2cc(O)ccc21	–	–	–	?	25.1µM	–
CC(C)CC1NC(=O)N(CC(=O)N2c3ccccc3NC(=O)C2(C)C)C1=O (configuration not stated)	–	5.6µM	–	–	–	–
Cc1cc2cc(CNC(=O)c3ccc(S(=O)(=O)N4CCOCC4)cc3)ccc2n1C	44.7µM[fluorescent]	–	39.8µM	28.2µM	–	–
CC(C)(CC(=O)O)CC(=O)N1CCCN(c2nccc(C(F)(F)F)n2)CC1	·	4µM	·	–	·	·
COc1ccccc1C(=O)Nc1nnc(SCC(=O)Nc2ccc3c(c2)oc2ccccc23)s1	–	–	–	–	–	–
SMILES	TR SRC2 fluor cs	a7 integrin act	TRb-SRC2 inh	ERG-DNA inh	RGS12 GoLoco inh	CBFb RUNX1 block
CC(C)c1cc(C(C)C)c(S(=O)(=O)Nc2cccc3cccnc23)c(C(C)C)c1	–	·	–	·	·	–
COc1cc(CC(=O)Nc2ccc(S(=O)(=O)N(C)C)cc2)cc(OC)c1OC	–	–	–	–	7.9µM	–
CC(C)(C)c1cccc(C(C)(C)C)c1O	–	·	–	·	·	·
CCOc1ccc(CCNC(=O)C2CCN(c3ncnc4c3nc3n4CCCCC3)CC2)cc1	22µM[quencher]	·	–	–	·	·
CC(C)(C)c1ccc(C(=O)OCC(=O)Nc2sc3c(c2C#N)CCC3)cc1	–	5.01µM	–	–	–	–
Cn1cc(S(=O)(=O)N2CCCC2)cc1C(=O)Nc1ccc(C(F)(F)F)cc1	45µM[quencher]	·	–	–	·	·
c1ccc2c(c1)SCc1c-2[nH]c2ccccc12	–	·	–	·	·	–
C=CCOc1nc(OCC=C)nc(OCC=C)n1	–	·	–	·	·	·
Cc1cc(C)nc(NNC2=CC(=[N+]3CCCCC3)CC(C)(C)C2)n1	–	–	–	–	–	–
CCn1c(/C=C/N(C)c2ccccc2)[n+](CC)c2ccc(Cl)cc21	–	?	–	·	1µM	–
CC1(C)c2ccccc2N2CCC(=O)NC21/C=C/c1ccco1 (configuration not stated)	45µM[fluorescent]	–	?	?	–	–
COc1ccccc1NC(=O)c1ccc(Cl)c(S(=O)(=O)N2CCCCC2)c1	·	–	·	–	·	·
CCCCN(C)CCCNC(=O)c1cc(-c2ccc(Br)s2)nc2ccccc12	–	·	–	–	·	·
CCn1cc2nc(SCc3cccc(OC)c3)n(Cc3ccc(Cl)cc3)c(=O)c2n1	0.0316µM[quencher]	·	–	–	·	·
Cc1ccc(-n2c(C)cc(/C=N/Nc3ccc([N+](=O)[O-])cn3)c2C)cc1	–	–	–	–	3.55µM	–
CCNc1nc(N)nc(Cl)n1	–	·	–	·	·	·
Cc1ccc(Cn2c(CNC(=O)c3ccccc3Br)nc3cccnc32)cc1	0.01µM[quencher]	·	–	–	·	·
